From PubChem
Pf growth 96h – inhibits malaria parasite growth, 96 h. P. falciparum luciferase reporter growth, 96 h. Potency, µM (doses to about 28.7 µM), for inactives: at the top dose activity change, negative = inhibition, actives largely listed as inhibitors. 320,000 tested, 6.9% active. AID 504834; also: potency is read from the fitted curve at half-maximal effect; % is scaled to controls: 0 for no effect and ±100 for the full control effect
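P. falciparum expressing integrated firefly luciferase grown in erythrocytes (2% hematocrit, 0.05% parasitemia final) with compounds for 96 hours at 37 C, 5% CO2. Growth inhibition read as loss of luminescence after adding luciferase detection reagent.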
CHX counter – affects cycloheximide protein synthesis inhibition readout, counter-screen; cell reporter, cycloheximide protein synthesis inhibition counterscreen; max response, %; 300,000 tested, 12% active; AID 2314; in the data active = max response mostly above about 13%, no sharp cut-off; inactive = mostly below about 14%; also: read at 38.3 µM for the half of the compounds with a filed dose; 0% is about no effect
HCMV antiviral – inhibitors of human cytomegalovirus. AID 1259415. HFF cells, HCMV-luciferase reporter, 72 h; hits give low values. activity change, negative = inhibition, % at 57.5 µM. 410,000 tested, 4.5% active; in the data active = activity change below about -60%; inconclusive = no clear call, values can overlap the other calls; inactive = above about -39%; also: % is scaled to controls: 0 for no effect and ±100 for the full control effect
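Two compound doses tested in HFFs infected with HCMV-luciferase, MOI 1 PFU/cell, 72 h at 37C. Lysate luminescence read with OneGlo; data normalized against buffer-only and 10uM Salinomycin inhibitor controls.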
Shiga inhibitor – blocks Shiga toxin action in Vero cells; 290,000 tested, 9.2% active; AID 2315; inhibition, % at 38.7 µM; Vero cells, Shiga toxin protein synthesis inhibition reporter; in the data active = inhibition mostly above about 28%, no sharp cut-off; inactive = mostly below about 43%; also: 0% is about no effect
Pf growth 48h – inhibits P. falciparum growth in the first generation, 48 h. P. falciparum luciferase growth in erythrocytes, 48 h. AID 504832. Potency, µM (doses to about 28.7 µM), for inactives: top-dose activity change, negative = inhibition, actives largely listed as inhibitors. 310,000 tested, 5.9% active; also: potency is read from the fitted curve at half-maximal effect; % is scaled to controls: 0 for no effect and ±100 for the full control effect
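Read-out is firefly luciferase luminescence from an integrated reporter in P. falciparum, so falling signal marks reduced parasite growth. Infected erythrocytes were at 2% hematocrit and 0.1% parasitemia (final) in Albumax-supplemented RPMI 1640.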
Active calls of the source: *; i = inactive; ? = inconclusive; · = no result given; + = active, no number; [ ] = another dose, or the depositor's remark. Shown are actives, neighbours in structure and some others; about 20% of the full set was active somewhere. Unless noted, calls follow the shape of the dose curve; as a rule, active = well fitted inhibition curve with a large enough effect; inconclusive = small, poorly fitted or top-dose-only effect, or another doubt; inactive = no such curve, though single readings can be large or run the other way.

SMILES | Pf growth 96h | CHX counter | HCMV antiviral | Shiga inhibitor | Pf growth 48h
CCN1CCN(Cc2ccc(NC(=O)c3cc(NC(=O)C4=NN(c5ccccc5)C(=O)C4)cc(OC)c3)cc2C(F)(F)F)CC1 | 0.33µM* | 3 | 12 | 12 | 0.93µM*
Cc1c(CC(=O)NCCCC(=O)O)c(=O)oc2cc3c(cc12)CCC(C)(C)O3 | ? | -2 | -86* | -2 | 2.6µM*
Fc1ccc(C2CCCN2Cc2nc(Cc3ccccc3F)no2)cc1 (stereo unspecified) | ? | 13* | ? | 19 | ?
C=CCN(c1ccc(C(=O)NCCCn2ccnc2)cc1)S(C)(=O)=O | 9.3µM* | -1 | -13 | -9 | 6%
COc1ccccc1N1CCN(Cc2ccc(C(=O)O)cc2)CC1 | 7% | -5 | 8 | -8 | 0%
CC(/C=N/NC(=O)c1ccccc1F)=C\c1ccccc1 | 21% | 47* | 54 | 107* | 46%
Cc1ccc(-c2nnn(CC(=O)N(CC(=O)NC(C)C)c3cnc4ccccc4c3)n2)o1 | -1% | 1 | 2 | -5 | -5%
COc1ccc(CNC(=O)CSc2c3c(nc4ccc(Cl)cc24)CCCC3)cc1 | · | · | -37 | · | ·
Cc1cc(NC(=O)CCN2C(=O)/C(=C\c3ccccc3Cl)SC2=S)no1 | 0.033µM* | 14 | -40 | -7 | 22%
CCOC(=O)c1cc(OC(=O)c2ccccc2C)n(-c2ccccc2)n1 | · | · | 18 | · | ·
Cc1ccc(-c2nc(Nc3ccccc3)n[nH]2)cc1 | · | 43* | 158 | 83* | 352%
COc1ccc(CN2CCNC(=O)C2CC(=O)NCc2cn3ccc(C)cc3n2)c(OC)c1 (stereo unspecified) | 5% | -2 | ? | 3 | -9%
N=c1n(Cc2ccccc2)c2ccccc2n1CC(O)c1ccccc1 (stereo unspecified) | 2.3µM* | -5 | ? | -8 | 2.1µM*
CC(=O)NC(c1ccccc1)c1cc([N+](=O)[O-])c2cccnc2c1O (stereo unspecified) | -25% | -2 | 25 | 16 | ?
CC(C)(C)C(=O)c1cn(CC(=O)NCc2ccc3c(c2)OCO3)c2ccccc12 | ? | 11 | 11 | 36 | ·
CN(C)c1ccc(C(CC(=O)c2ccccc2)C2CCCCC2=O)cc1 (stereo unspecified) | 10µM* | -3 | -27 | -4 | 1%
COc1ccccc1C(=O)Nc1cc(Cl)ccc1O | ? | -5 | 30 | -14 | ?
Cc1ccnc(NC(=O)c2cc3ccccc3oc2=O)c1 | 44% | 27* | -5 | 122* | 36%
CC(OC(=O)c1ccco1)C(=O)NCc1cccs1 (stereo unspecified) | 12µM* | -4 | 2 | -4 | 0%
CN1CCN(C2Cc3cc(F)ccc3Sc3ccc(Cl)cc32)CC1 (stereo unspecified) | · | · | -9 | · | ·
CCCCn1nnnc1C1(C)CCC(=O)N1Cc1cc(OC)ccc1OC (stereo unspecified) | · | · | -8 | · | ·
Cc1cc(NC(=O)CSc2nc(=O)n(CCCN(C)C)c3c2CCCC3)no1 | -1% | · | 7 | · | ?
CC(C)(C)C(=O)O/N=C(\N)c1ccc(Br)cc1 | 0% | 1 | 21 | 18 | 28%
CCOC(=O)CSc1nc(C)c2cc(C)c(C)cc2n1 | ? | 25 | -25 | 14 | 4%
CCN1C(=O)[C@H]2[C@@H](c3ccc(-c4ccc(C(C)=O)cc4)cc3)N[C@@](Cc3ccccc3)(C(=O)OC)[C@H]2C1=O | 10µM* | · | 11 | · | 13µM*
SMILES | Pf growth 96h | CHX counter | HCMV antiviral | Shiga inhibitor | Pf growth 48h
Cc1ccc(Cn2ncc3c(N4CCN(Cc5ccc(Cl)cc5)CC4)ncnc32)cc1 | -14% | 13 | -82* | 24 | ?
O=[N+]([O-])c1cc([N+](=O)[O-])c(Oc2cc(Cl)cc(Cl)c2)cc1NN1CCCCC1 | 12% | · | -78* | · | 9%
CN(C)c1nc(Cl)nc(NCCOc2ccccc2)n1 | 0% | 2 | -40 | 8 | 13%
O=C(Nc1cc(F)ccc1F)N1C[C@H]2[C@@H](c3ccccc31)[C@H](CO)N2C(=O)c1ccccc1 | · | · | 42 | · | ·
CCOc1ccc(Nc2nc(N)nc(CCl)n2)cc1 | ? | 43* | -96* | 59* | ?
COc1ccc2oc(=O)c(-c3csc(/C(C#N)=C/c4ccc(F)cc4)n3)cc2c1 | · | · | -12 | · | ·
Cc1ccc(-c2cc(-c3ccccc3)no2)cc1 | 212% | · | 102 | · | 125%
O=C(Nc1ccccc1)Nc1ccc(Oc2ncnc3cc(Cl)ccc23)nc1 | 20% | -3 | · | -11 | 4%
O=C(CC(c1ccccc1)C1CCCCC1=O)c1ccco1 (stereo unspecified) | -28% | 38* | -2 | 63* | 33%
Cc1cccc(N2CCN(C(=O)Cn3cccc3)CC2)c1C | 4.1µM* | -2 | 3 | 11 | ·
CCOc1ccc(-n2c(-c3ccccc3)c[n+]3c2CCCCC3)cc1 | ? | -1 | -100* | -6 | ?
COC(=O)N/N=C/c1sc(N2CCCCC2)nc1-c1cccs1 | ? | 22 | -68* | 65 | ?
Cc1ccnc(NC(=O)CS(=O)(=O)Cc2ccccc2)c1 | · | 7 | -99* | 7 | 26%
C/C(=N\NC(=S)NC1CCCCC1)c1cccs1 | ? | 28* | -40 | 58* | ?
Fc1ccc(-c2ccc(CNCc3ccccn3)o2)cc1 | -17% | 25* | 33 | · | 47%
COc1ccc(C(=O)NCCc2ccc(F)cc2)cc1OC | 15%[5.75 µM] | 27* | 70 | 25 | 23%
O=C(CNCc1ccc(Cl)cc1)Nc1ccc(C(=O)N2CCCCC2)cc1 | -22% | -2 | -35 | -11 | ?
COc1ccccc1N(CC(=O)NC(C)(C)C)C(=O)c1ccc(Cl)nc1 | i | -1 | 33 | -9 | 34%
CC(=O)Nc1ccc(C(=O)Nc2ccc3c(c2)OCCO3)cc1 | ? | 27* | 41 | 42* | ·
CC(Cc1cccs1)NC(=O)CCCn1nnnc1CN1CCOCC1 (stereo unspecified) | ? | -3 | 47 | -37 | 14%
O=C(COc1ccc2c(c1)OCO2)Nc1nccs1 | ? | 28 | 8 | 58* | 159%
O=C(NC1CCCCC1)C(c1ccccc1F)N(C(=O)c1csnn1)C1CCCC1 (stereo unspecified) | ? | 3 | -60* | 2 | -29%
CC(C)NC(=O)c1cc(-c2ccc(Br)cc2)on1 | ? | 49* | 94 | 122* | 186%
O=C(NNC(=O)C1CC(=O)N(Cc2ccccc2)C1)c1ccc(Br)cc1 (stereo unspecified) | 2.3µM* | 2 | -33 | -1 | 26%
CCOC(=O)c1sc(S(C)(=O)=O)c2c1CCc1conc1-2 | -20% | -2 | -15 | -2 | ?
COc1ccc(C)cc1NC(=O)C(Sc1nnc(Nc2ccccc2F)s1)c1ccccc1 (stereo unspecified) | 0% | 11* | 4 | -6 | -13%
N/C(Cc1ccc([N+](=O)[O-])cc1)=N\OC(=O)c1ccc([N+](=O)[O-])cc1 | 8% | 1 | -7 | -15 | ·
C[C@H](NC(=O)c1ccco1)C(=O)Nc1nc(-c2ccccn2)cs1 | · | · | -25 | · | ·
N#C/C(=C\c1ccccc1O)C(=O)Nc1cccnc1 | ? | 46* | -28 | 57* | ?
